Source: PubChem BioAssay (National Center for Advancing Translational Sciences (NCATS))
An excerpt weighted towards active compounds, which were near 19% of everything screened.
TDP1 cell CPT: growth inhibition of DT40 Tdp1-/-;hTDP1 cells with camptothecin (screen for TDP1 inhibitors); AID 686979; chicken DT40 Tdp1-/-;hTDP1 cells + 20 nM CPT, ATP luminescence, 48 h; Potency, µM (highest dose often 46.2 µM), inactives show top-dose activity change, negative = growth inhibition, hits mostly inhibitors; 420,000 tested, 12% active; note: potency is the fitted concentration of half-maximal effect; % is set by controls: 0 for no effect and ±100 for the full control effect; nearly all actives have a fitted effect of over 55% in size
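Chicken DT40 Tdp1-/- cells complemented with human TDP1, 400 cells/well, exposed to compounds plus 20 nM camptothecin for at least 48 h at 37 C; viability read as ATP content by CellTiter-Glo luminescence.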
TGFb SMAD3 inh: TGF-b pathway inhibition | HepG2 CAGA-GFP TGF-b/SMAD3 reporter, GFP fluorescence, 18 h; TGF-beta stimulated, 500 pg/mL final | Potency, µM (top dose mostly 46.1 µM), for inactives: at the top dose activity, negative = inhibition, most hits filed as inhibitors | 410,000 tested, 1.2% active; note: potency is the fitted concentration of half-maximal effect; % is set by controls: 0 for no effect and ±100 for the full control effect; nearly all actives have a fitted effect of over 65% in size
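HEPG2 CAGA-GFP, 1000 cells/well; 2 h settle, 37 C; cpd via pin tool; TGF-b 500 pg/mL final; 18 h, 37 C; GFP imaging ex488/em500-530; %Activity normalised to -TGF-b and +DMSO controls; CRC fit, curve class.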
DT40 TDP1 no CPT: qHTS for Inhibitors of human tyrosyl-DNA phosphodiesterase 1 (TDP1): qHTS in cells in absence of CPT | AID 686978, 2013 | DT40 Tdp1-/- hTDP1 cells, no CPT, ATP luminescence, 48 h | 420,000 tested, 15% active | Potency, µM (top dose mostly 46.2 µM), without a hit: at the highest dose activity change, negative = growth inhibition, usual class: inhibitors; note: potency is the fitted concentration of half-maximal effect; % is set by controls: 0 for no effect and ±100 for the full control effect; nearly all actives have a fitted effect of over 55% in size
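No-CPT arm: Tdp1-/-;hTDP1 DT40 cells (400/well) plus compounds, incubated ≥48 hr at 37 °C. Readout CellTiter-Glo luminescence.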
ASM inhibitor: inhibitors of human secretory acid sphingomyelinase. P17405. placental ASM, HMU-PC fluorogenic substrate, 60 min. Potency, µM (titrated, usually from 57.5 µM), without a hit: top-dose activity change, negative = inhibition, actives largely listed as inhibitors. 340,000 tested, 0.006% active; note: potency is the fitted concentration of half-maximal effect
Target sequence (P17405 47-631 limits assumed): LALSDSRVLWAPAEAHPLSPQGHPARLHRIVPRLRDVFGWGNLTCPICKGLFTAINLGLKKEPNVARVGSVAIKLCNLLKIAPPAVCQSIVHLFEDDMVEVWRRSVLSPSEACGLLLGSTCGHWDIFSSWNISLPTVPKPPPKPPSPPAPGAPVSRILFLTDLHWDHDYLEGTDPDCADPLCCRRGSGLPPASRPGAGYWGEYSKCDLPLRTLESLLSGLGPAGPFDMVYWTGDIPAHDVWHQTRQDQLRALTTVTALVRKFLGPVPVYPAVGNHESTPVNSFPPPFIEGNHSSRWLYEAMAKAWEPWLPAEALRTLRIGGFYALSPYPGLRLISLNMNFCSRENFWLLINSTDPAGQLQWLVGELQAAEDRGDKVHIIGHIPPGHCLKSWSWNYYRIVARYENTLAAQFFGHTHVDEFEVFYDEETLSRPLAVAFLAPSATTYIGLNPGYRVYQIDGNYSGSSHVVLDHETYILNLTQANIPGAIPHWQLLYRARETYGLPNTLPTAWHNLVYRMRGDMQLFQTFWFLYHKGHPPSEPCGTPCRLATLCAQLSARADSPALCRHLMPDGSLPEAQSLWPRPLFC
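Fluorescence read-out (Ex 386 nm, Em 447 nm) after stopping the reaction at pH 10. Enzyme: ASM from human placenta; substrate HMU-PC0, 9 uM final; 60 min, 37 °C. Compound preincubation 10 min, ambient temperature.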
HepG2 viability: kills HepG2 cells in TGF-b inhibitor counter-screen; HepG2 CAGA-GFP viability, ATP luminescence, 18 h; Potency, µM (highest dose often 46.1 µM), for the others: at the top dose activity change, negative = cytotoxicity, usual class: cytotoxic; 410,000 tested, 0.76% active; AID 588856; note: potency is the fitted concentration of half-maximal effect
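HepG2 CAGA-GFP cells (1000/well, DMEM with 1% FBS) received compound, then TGF-beta at 500 pg/mL final, and were incubated 18 hours at 37 degrees C. Viability was read by CellTiter-Glo luminescence. Media-only wells were set as complete cell-killing and DMSO as no toxicity.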
IL-1B inflam inh: inflammasome signaling inhibition, IL-1 beta readout | THP-1 LPS/ATP IL-1B secretion, AlphaLISA, 16 h; stronger effect = lower value | activity change, % at 57.5 µM | 360,000 tested, 4.7% active | AID 743279; in the data active = activity change below about -50%; inconclusive = mostly about -30% to -49%; note: % is set by controls: 0 for no effect and ±100 for the full control effect
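THP-1 cells pretreated 1 hr with compounds (up to 57.5 uM final), then stimulated with LPS (250 ng/mL final) plus ATP (1.25 mM final); secreted IL-1B measured by AlphaLISA after 16 hr, decreased signal indicating inhibition.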
Starred values were filed as active, the others as inactive; i = inactive; ? = inconclusive; · = not tested or not shown; [ ] = another dose, or the depositor's remark. Unless noted, calls come from the whole dose curve; as a rule, active = well fitted curve in the direction sought with a large enough effect; inconclusive = small, poorly fitted or top-dose-only effect, or another doubt; inactive = no such curve, though single readings can be large; an effect the other way counts as inactive or inconclusive.

SMILES	TDP1 cell CPT	TGFb SMAD3 inh	DT40 TDP1 no CPT	ASM inhibitor	HepG2 viability	IL-1B inflam inh
CC(=O)Nc1ccc(-c2ccnc3c2CC(C(=O)Nc2cccc(N(C)C)c2)O3)cc1 (stereo unspecified)	18µM*	22%	2.6µM*	·	-16%	-19
COc1ccc(CC(C)N2CCN(Cc3ccccc3)CC2)cc1OC (stereo unspecified)	26%	12%	21%	4%	5%	6
O=C(N/N=C/c1cc(Cl)c(O)c(Cl)c1)c1cc2c(ccc3ccccc32)o1	?	-4%	?	-6%	-21%	-15
CCCCOc1ccc(C(=O)NCc2nnnn2-c2ccc(C)c(C)c2)cc1	16µM*	?	?	·	-17%	·
Cn1nccc1-c1ccc(C(=O)Nc2cccc(NS(C)(=O)=O)c2)c2occc12	?	7%	26µM*	·	-22%	-50*
Cn1c2ccccc2c(=O)c2c(=O)n(C3CCCCCC3)c(C3CCCCC3)nc21	15µM*	?	13µM*	-1%	5%	28
Cc1ccc(Cc2c(-c3ccco3)nc3ccc(C)cn23)cc1	16µM*	?	13µM*	·	-53%	-10
O=C(CN1CCN(Cc2ccc3c(c2)OCO3)CC1)Nc1ccc2c(c1)OCO2	-18%	-1%	-3%	-1%	-5%	-10
S=C(NCCC(c1ccccc1)c1ccccc1)Nc1cccc(Cl)c1	?	?	15µM*	-3%	-63%	0
CCOc1cc(/C=N/NC(=O)c2cc3c(ccc4ccccc43)o2)ccc1O	23µM*	?	?	5%	-26%	-51*
CCC(CC)c1nnc(NC(=O)c2c(C)nn(Cc3ccccc3Cl)c2C)s1	23µM*	-2%	-26%	-1%	9%	23
O=C(NNC(=O)C1CCN(Cc2cccc(F)c2)CC1)c1cccc(Cl)c1	-18%	1%	?	1%	-3%	-11
COc1ccc(NC(=O)CSc2n[nH]c(-c3ccccn3)n2)cc1	16µM*	-13%	23µM*	-3%	-35%	150
NS(=O)(=O)c1cc(C(=O)OCC(=O)Nc2ccc3c(c2)OCO3)ccc1Cl	17%	25%	0%	-1%	0%	-6
Clc1ccc(C[n+]2cc(-c3ccccc3)n3c2CCC3)cc1Cl	6.5µM*	-11%	3.7µM*	-1%	0%	-67*
CCN(CC)S(=O)(=O)c1cc(NC(=O)CSc2n[nH]c(N)n2)ccc1C	0%	6%	1%	6%	6%	53
CCCC(=O)NCC(c1ccc2c(c1)OCO2)N1CCN(c2ccccc2)CC1 (stereo unspecified)	?	11%	?	·	-1%	·
CC(C)C[C@H](NC(=O)c1nc[nH]c1C(=O)NC1CCN(C(=O)OC(C)(C)C)CC1)C(=O)OC(C)(C)C	?	?	18µM*	-10%	-77%	-4
NC(Cc1ccccc1)C(O)c1ccco1 (stereo unspecified)	·	-6%	·	·	-14%	·
NC(=O)C1(N2CCCCC2)CCN(C(=O)Nc2ccc(F)cc2F)CC1	5%	·	-2%	·	8%	·
O=C(O)c1ccccc1N(c1ccccc1)c1ccccc1	2%	-2%	-9%	5%	-6%	·
CCn1c(SCC(=O)NC2CCCCC2)nnc1C(CO)NC(=O)c1ccccc1 (stereo unspecified)	-9%	5%	-5%	3%	30%	i
Cc1nc(Cl)cc(N/N=C/c2ccc(O)cc2)n1	3%	29%	?	3%	7%	5
Cc1ccc(OCC(=O)Nc2c(C)nn(-c3ccccc3)c2C)c(Br)c1	?	?	23µM*	-3%	-29%	?
